Molecules are shown by their SMILES. Values joined by “and” are separate entries in the source; they are usually repeats but may differ in a detail not shown here. Identical values can stand only once. Records with an inconclusive call do not appear. Unmarked numbers belong to inactive results. The call rests on the fitted dose curve.

In the assay the target is Bile acid receptor (Homo sapiens) (UniProt Q96RI1). Nature of the assay: qHTS assay for small molecule agonists of farnesoid X receptor signaling (AID 588527).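 Further: series mostly up to about 77 µM; 0% = vehicle basal and 100% = reference agonist.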 Particulars: HEK293T FXR-UAS-bla, beta-lactamase ratio, 16 h; activation: hits give high values. The method in brief: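 Read-out: beta-lactamase reporter fluorescence with CCF4 substrate in GeneBLAzer FXR-UAS-bla HEK293T cells, after 16 h compound exposure at 37 C. Response scaled between DMSO basal (0%) and chenodeoxycholic acid at 100 uM (100%).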
Sequence of Bile acid receptor (Homo sapiens) (Q96RI1 whole entry, looked up): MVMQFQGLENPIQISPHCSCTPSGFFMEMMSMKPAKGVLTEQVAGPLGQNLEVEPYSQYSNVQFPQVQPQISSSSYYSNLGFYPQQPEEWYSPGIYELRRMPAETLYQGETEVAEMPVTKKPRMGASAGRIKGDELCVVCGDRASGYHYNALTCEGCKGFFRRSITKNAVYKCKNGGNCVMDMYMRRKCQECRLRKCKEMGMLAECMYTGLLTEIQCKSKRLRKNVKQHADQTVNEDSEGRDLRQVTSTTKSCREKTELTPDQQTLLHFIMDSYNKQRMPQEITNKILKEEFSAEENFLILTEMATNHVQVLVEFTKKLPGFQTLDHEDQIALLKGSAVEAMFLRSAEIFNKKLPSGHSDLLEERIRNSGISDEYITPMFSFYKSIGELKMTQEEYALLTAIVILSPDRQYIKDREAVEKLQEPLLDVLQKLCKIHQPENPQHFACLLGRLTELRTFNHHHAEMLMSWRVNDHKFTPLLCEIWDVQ
On the technique in general: Quantitative high-throughput screening tests each substance at several concentrations.
As to `CC(C)(C)c1ccc(O)c(C(C)(C)C)c1`, the activation was 3.24%.
In the case of `CC(C)C[C@H](NC(=O)OCC1c2ccccc2-c2ccccc21)C(=O)O` it was -0.845%; in that of `C=CCCCCCC`, -0.782%.
Consider `CC1CCC2CC1C2(C)C` (centres undefined), for which the activation is 3.3%.
As for `CC(=O)Nc1ccc(C(=O)CCl)cc1`, the activation is 2.69%.
In the case of `Cc1ccc(C(=O)O)cc1` it was -1.14%; in that of `CNC(=O)c1ccccc1`, 3.12%.
For the molecule `CCCCCCCCCCCC[N+](C)(C)C`, the activation is 0.368%.
Turning to `CCOCCOCCOCCO`, the activation is 2.46%.
As for `O=C=Nc1ccc(Cl)c(Cl)c1`, the activation was 2.96%.
In the case of `C=CCOC(=O)CCCCCCCC`, the activation was -1.24%.
As to `O=Cc1ccccc1Cl`, the activation was 0.21%.
As for `CC(=O)CC(=O)Nc1ccccc1`, the activation is 0.0824% and -0.252%.
Turning to `FC(F)(F)c1ccccc1Cl`, the activation was -1.54%.
In the case of `CC(C)c1ccc(C(C)C)cc1` it was 2.92%; in that of `CCCCOC(=O)/C=C\C(=O)OCCCC`, -3.9%; in that of `CC(O)CC(C)O` (centres undefined), -1.48%.
In the case of `O=C(O)C1(C(=O)Nc2ccc(Cl)cc2Cl)CC1` it was -11.8%.
For `O=C(O)CCCCCCCCC(=O)O`, the activation is -3.53%.
The value for `CC(=O)O[C@@H]1CC(C)=C2[C@H]1[C@H](C)CC[C@H]2/C=C(\C)C(=O)O` was 0.825%; that for `Cc1ccc2cccnc2c1` was 1.5%; that for `Oc1ccc(C(c2ccc(O)cc2)C(Cl)(Cl)Cl)cc1` was 0.126%.
In the case of `CCCCCCCCCCCC(=O)OC` it was 11.1%.
In the case of `O=P(O)(OCc1ccccc1)OCc1ccccc1`, the activation is -0.26%.
The value for `CCOCCO` was 0.436%.
`Cc1cc2nc(N)sc2cc1C`: the activation is 0.811%.
For `O=C(O)CCCCCCC(=O)O`, the activation is 1.16%.
For the molecule `CC(C)OB(OC(C)C)OC(C)C`, the activation was -0.77%.
The value for `Cc1nn(C)c(Oc2ccccc2)c1/C=N/OCc1ccc(C(=O)OC(C)(C)C)cc1` was 6.71%; that for `CO[Si](CCCNCCC[Si](OC)(OC)OC)(OC)OC` was 1.6%.
As to `CCCCOC(=O)COc1ccc(Cl)cc1Cl`, the activation was -5.91% and -0.513%.
As to `COc1cccc(N)c1`, the activation was 2.13%.
Turning to `OCC(CO)(CO)COCC(CO)(CO)CO`, the activation is -6.39%.
Take `CN(C)Cc1cc(CN(C)C)c(O)c(CN(C)C)c1`: the activation was -0.172%.
The value for `Nc1ccc(N)c(Cl)c1` was -0.837%; that for `CCCCCCCCCC[N+](C)(C)Cc1ccccc1` was 3.15%.
With `CC(C)(C)OC=O`, the activation was -2.91%.
The value for `CCCCCCCC(=O)Oc1c(Br)cc(C#N)cc1Br` was 1.95%.
In the case of `CCC(C)Nc1ccc(NC(C)CC)cc1` (centres undefined) it was -2.74%.

Source of the values: PubChem BioAssay (NCATS).
